Sfp PPTase inh = inhibitors of Bacillus subtilis Sfp phosphopantetheinyl transferase; Biochemical Sfp PPTase activity, qHTS; AID 1490; 310,000 tested, 3.5% active; Potency, µM, without a hit: largest response in the series, negative = inhibition, usual class: inhibitors;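 further: the enzyme is Sfp with the accession as filed and its product quenches rhodamine fluorescence; potency means the concentration at half of the fitted maximal effect; 0% = enzyme reaction without inhibitor and -100% = no enzyme wells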
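Step 1, compound plus 15 nM Sfp-PPTase, 15 min, room temperature. Step 2, add rhodamine-CoA (5 uM) and BHQ-2-YbbR (12.5 uM). Step 3, read 525/598 nm fluorescence at 0 and 30 min.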
Mm-Cpn inhibitor = M. maripaludis TRiC chaperonin inhibition | Potency, µM (highest dose often 76.9 µM), for the others: at the highest dose activity, negative = inhibition, usual class: inhibitors | AID 504842 | purified Mm-Cpn ATPase, ADP Transcreener TR-FRET | 330,000 tested, 0.031% active; further: potency means the concentration at half of the fitted maximal effect; nearly all actives have a fitted effect of over 80% in size
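Purified archaeal Mm-CPN (25nM final) preincubated 10 min at 37degC with compound, then 10uM ATP for 30 min at 37degC; ADP measured by HTRF Transcreener TR-FRET; buffer 30 mM TRIS pH 7.4, 100mM KCl, 5mM MgCl2, 1mM DTT.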
CCT chaperon mod = modulators of cytosolic chaperonin (CCT/TRiC) activity. purified chaperonin ATPase assay, HTRF ADP detection, 30 min. activity change, % (concentration not given with the values), hits read low. 360,000 tested, 0.3% active. AID 651819; in the data active means activity change below about -30%
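TRiC at 40 or 20 nM final (batch-dependent) in 30 mM Tris pH 7.4, 100 mM KCl, 5 mM MgCl2, 1 mM DTT, with compound at single 76 uM and 10 uM ATP, 30 min at 37 deg C. ADP detected by HTRF Transcreener, 665/615 ratio.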
VDR inh = vitamin D3 receptor (human) inhibition. VDR-SRC2-3 peptide fluorescence polarization, 2 h. P11473. Potency, µM, without a hit: max response, negative = inhibition, usual class: inhibitors. 400,000 tested, 0.93% active; further: potency means the concentration at half of the fitted maximal effect
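Compounds are added to VDR with labelled SRC2-3 coactivator peptide and held 2 h at room temperature. Inhibition of the VDR–peptide interaction is then read as a change in fluorescence polarization.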
PLK1 PBD inh = PLK1 (human) polo-box domain binding inhibition | P53350 | Plk1 PBD binding of FITC phosphopeptide, fluorescence polarization | Potency, µM, for inactives: max response, negative = inhibition, most hits filed as inhibitors | 360,000 tested, 2.8% active | AID 720504; further: potency means the concentration at half of the fitted maximal effect; series mostly up to about 57 µM; nearly all actives have a fitted effect of over 65% in size
Target sequence (P53350 whole entry, looked up, the tested form may be a part): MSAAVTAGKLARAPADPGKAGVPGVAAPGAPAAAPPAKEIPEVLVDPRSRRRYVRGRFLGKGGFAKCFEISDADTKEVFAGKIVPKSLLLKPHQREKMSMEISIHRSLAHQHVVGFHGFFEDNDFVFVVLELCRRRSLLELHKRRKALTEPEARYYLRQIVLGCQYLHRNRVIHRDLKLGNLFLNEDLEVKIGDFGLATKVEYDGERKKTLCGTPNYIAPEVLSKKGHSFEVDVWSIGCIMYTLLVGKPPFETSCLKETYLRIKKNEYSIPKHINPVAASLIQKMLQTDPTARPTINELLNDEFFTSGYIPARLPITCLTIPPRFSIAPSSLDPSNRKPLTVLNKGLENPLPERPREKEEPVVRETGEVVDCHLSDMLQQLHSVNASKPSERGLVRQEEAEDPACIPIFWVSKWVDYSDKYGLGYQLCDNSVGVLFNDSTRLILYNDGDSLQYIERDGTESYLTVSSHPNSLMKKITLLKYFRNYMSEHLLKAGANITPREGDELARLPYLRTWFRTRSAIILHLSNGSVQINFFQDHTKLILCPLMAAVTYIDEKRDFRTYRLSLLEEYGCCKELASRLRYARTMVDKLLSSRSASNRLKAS
G9a block = inhibitors of human histone lysine methyltransferase G9a. Q96KQ7. G9a H3K9 monomethylation, AlphaScreen, 2 h. Potency, µM (highest dose often 102 µM), inactives show at the top dose activity, negative = inhibition, most hits filed as inhibitors. 350,000 tested, 8.8% active. AID 504332; further: potency means the concentration at half of the fitted maximal effect; nearly all actives have a fitted effect of over 75% in size
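AlphaScreen read-out: biotin-H3K9 peptide (500 nM) methylation by 20 nM enzyme with 20 uM SAM, 2 h at room temperature after 15 min compound preincubation; anti-monomethyl H3K9 antibody plus donor/acceptor beads, 10 min dark.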
Active calls of the source: *; ? = inconclusive; / = not tested or not shown; ! = a repeat was not active; [ ] = remark or other dose. Shown are actives, neighbours in structure and some others; about 10% of the full set was active somewhere. Unless noted, the call rests on the fitted dose curve; in most records, active means well fitted curve in the direction sought with a large enough effect; inconclusive means small, poorly fitted or top-dose-only effect, or another doubt; inactive means no such curve, though single readings can be large; an effect the other way counts as inactive or inconclusive. Unless noted, on the % scale 0 is the no-effect control and ±100 the full control effect.

SMILES	Sfp PPTase inh	Mm-Cpn inhibitor	CCT chaperon mod	VDR inh	PLK1 PBD inh	G9a block
Cc1ccc(NC2CCCN(C(=O)c3cccs3)C2)cc1C (stereo not drawn)	2.5%	-0.2%	1.3	12.9%	-9.1%	35.5µM*
COc1ccc(N2C(=O)/C(=C\c3ccco3)N=C2SCC(=O)NC(C)C)cc1Cl	-21.5%	0.2%	-1.3	3.3%	0.1%	?
CCC(C)(C)n1nnnc1C(c1cc2cc(C)cc(C)c2[nH]c1=O)N1CCCC1 (stereo not drawn)	25.1µM*	-5.2%	-4.1	32.2%	-12.3%	7.94µM*
c1ccc(N=c2nc(-c3ccccc3)n(-c3ccccc3)s2)cc1	/	/	/	-8.7%	/	/
CCOC(=O)C1CCN(C(=O)C2CCN(c3nnc(C)c4c(C)n(-c5ccccc5)nc34)CC2)CC1	/	/	/	11.1%	/	9.8%[59 µM]
CCN=C1NN=C(c2cc(C)n(CCc3ccccc3)c2C)CS1	50.1µM*	-2.4%	-2.2	-10.2%	-20.5%	?
CCOC(=O)c1cc2c(ccn2C)n1CC(=O)N1C(C)CCCC1C (stereo not drawn)	13.4%	0.2%	0.0	-15.5%	-1.6%	-37.3%
CN(C)S(=O)(=O)c1cccc(NC(=S)NC2CCCCC2)c1	7.0%	-21.4%	0.1	-3.2%	-8.3%	?
COc1cc(OC)cc(C(=O)N(Cc2ccco2)Cc2cccs2)c1	/	/	/	4.1%	/	/
CN1CCS/C1=C\C=C1/SC(=S)N(CC(=O)O)C1=O	-0.6%	-8.2%	-1.9	21.4%	115.3%	39.8µM*
COc1cc(/C=C2/SC(=S)N(Cc3ccccc3)C2=O)ccc1O	-6.8%	-2.4%	2.4	-2.0%	14.6%	44.7µM*
COC(=O)c1ccc(C(NC(=O)OCc2ccccc2)/C(=C/[C@@H](C)C(=O)NCc2ccccc2)c2cccnc2)cc1 (stereo partly drawn)	15.1%	/	/	/	/	/
Fc1ccc2nc(Nc3nc4cc5c(cc4s3)OCO5)sc2c1	-5.7%	?	-1.0	-0.7%	1.1%	4.4%[59 µM]
Clc1ccc(-c2ccn[nH]2)cc1	-16.3%	1.2%	-3.4	-8.7%	-8.2%	-22.9%
COc1cc(NC(=O)Cn2nc(-c3ccc(F)cc3)ccc2=O)ccc1-n1cnnn1	-16.9%	-1.3%	1.9	-6.8%	3.1%	-4.6%
O=C(CSc1nc2ccsc2c(=O)n1Cc1ccccc1Cl)NCc1ccc(Cl)cc1	/	/	/	0.3%	/	-9.7%[59 µM]
CCCc1cc(-c2nc(-c3ccc(Cl)cc3)cs2)ccn1	39.8µM*	-4.3%	0.4	-0.9%	-7.0%	3.5%[59 µM]
COc1ccccc1Nc1nc(-c2c(C)[nH]c3ccccc23)cs1	-14.5%	-9.1%	-0.9	-6.1%	-8.4%	14.1µM*
CN(C)S(=O)(=O)c1cccc(NC(=S)NNC(=O)c2cc3ccccc3cc2O)c1	/	-10.1%	1.2	-3.2%	23.8µM*	?
COc1cc2[nH]c(=S)n(C3CC3)c(=O)c2cc1OC	-1.7%	2.9%	0.7	-11.8%	2.7%	17.8µM*
Cn1c(N)c(C(=O)CSc2nnc(NC3CCCCC3)s2)c(=O)n(C)c1=O	/	-1.6%	0.5	-4.7%	-16.3%	50.1µM*
Cc1ccc(/C=N/N2CCN(C3c4ccccc4-c4ccccc43)CC2)o1	17.8µM*	-0.8%	-1.4	-16.4%	-13.0%	/
C=CCc1cccc2cc(C(=O)Nc3ccc(CC(=O)O)cc3)c(=O)oc12	-2.7%	-8.1%[15.4 µM]	-2.9	-2.5%	-15.6%	50.1µM*
O=C1Nc2ccccc2C1C(C[N+](=O)[O-])c1ccccn1 (stereo not drawn)	-6.8%	1.4%	1.3	2.0%	-25.6%	35.5µM*
Cc1ccc(-n2nc(C(=O)Nc3ccc(Cl)cn3)c3c4ccccc4n(C)c3c2=O)cc1	/	/	/	14.5%	/	4.8%[59 µM]
SMILES	Sfp PPTase inh	Mm-Cpn inhibitor	CCT chaperon mod	VDR inh	PLK1 PBD inh	G9a block
O=C(NCc1ccc(F)cc1)c1cc(-c2ccc(Cl)cc2)n[nH]1	/	/	/	3.9%	/	0.5%[59 µM]
CCOC(=O)c1cc(-c2ccccc2)n(-c2cccc(C(=O)Nc3ccc(OCC)cc3)c2)c1C	/	/	/	4.2%	/	-29.0%[59 µM]
CC1CCN(S(=O)(=O)c2ccc(NC(=O)CN3CCN(C)CC3)cc2)CC1	-9.5%	-0.7%	-3.5	18.3%	-1.1%	11.2µM*
Nc1ccc(-n2nncc2-c2ccc(Cl)cc2)cc1	-10.4%	0.8%	-0.6	-10.1%	-15.0%	7.08µM*
O=[N+]([O-])c1cccc(C(=S)N2CCN(c3ccc(F)cc3)CC2)c1	28.2µM*	-1.7%	-0.8	-18.1%	?	10µM*
CCn1c2ccccc2c2cc(/C=N/n3c(C)nnc3C)ccc21	50.1µM*	-2.7%	2.3	1.1%	-3.5%	22.9%[12.7 µM]
CCN(CC)CCn1c(SCC(=O)Nc2ccc(F)cc2)nc2c(sc3ccccc32)c1=O	-2.5%	-14.3%	/	/	/	35.5µM*
CCOC(=O)c1ccc(NC(=O)c2ccc(CN3C(=O)CCn4nc(C)cc43)cc2)cc1	/	/	/	5.1%	/	-3.2%[59 µM]
Cc1ccc(/C=C/C(=O)c2ccc(C)cc2)cc1	-2.7%	-1.3%	0.5	?	-0.5%	7.9%[59 µM]
COc1ccc(-c2cnc(N)n2CC2CCCO2)cc1 (stereo not drawn)	-8.3%	-0.1%	-1.6	7.5%	26.7µM*	98.3%[59 µM]
NC(C(=O)O)c1ccc(P(=O)(O)O)cc1 (stereo not drawn)	56.2µM*	/	/	17.6%	/	20.5%[59 µM]
COc1ccc(CCNC(=O)CCN2C(=O)C3CC=CCC3C2=O)cc1OC (stereo not drawn)	12.9%	?	-0.6	9.4%	23.8µM*	-17.2%[59 µM]
O=c1c(N2CCc3ccccc3C2)csc2ccc(Br)cc12	/	/	/	21.2%	/	-32.8%[59 µM]
COc1ccc(C(=O)Nc2ccccc2N2CCCC2)cc1	3.2%	-2.0%	0.8	-11.8%	-6.7%	-7.3%[2.33 µM]
Cc1cc2ccccc2n1-c1ccc(C(=O)N2CCC(C(=O)NCc3ccccc3Cl)CC2)s1	/	/	/	0.7%	/	-8.2%[59 µM]
O=C(CN1CCOCC1)Nc1cc(C(F)(F)F)ccc1Cl	1.4%	1.9%	1.2	?	21.2µM*	28.0%
COc1ccc(C(c2c(O)nc(SC)n(C)c2=O)c2c(O)nc(SC)n(C)c2=O)cc1O	50.1µM*	3.9%	-0.2	-20.0%	-11.9%	15.8µM*
CC1CCN(CC(=O)Nc2ccc(S(=O)(=O)N3CCCCC3)cc2)CC1	-5.2%	0.0%	-0.8	-12.9%	-14.5%	/
OC(c1ccccc1)c1nc2ccccc2s1 (stereo not drawn)	-2.9%	1.1%	-0.2	-8.4%	11.9µM*	-5.3%[59 µM]
Cc1ccc(CN2CCN(/N=C/c3cccnc3)CC2)cc1	14.0%	2.3%	-3.4	-8.7%	-13.8%	11.0%[59 µM]
O=C(CN1CCCCCC1)Nc1nc2ccccc2s1	/	/	0.1	15.4%	-12.0%	/
CCOC(=O)CSc1nc(C)c(CC)c(C)c1C(N)=O	12.7%	1.1%	-62.2*	7.1%	-5.9%	1.0%
COc1ccc(S(=O)(=O)N(CC(N)=O)C2CCCCC2)cc1Cl	0.8%	1.2%	-1.6	-16.0%	11.9µM*	3.4%
CCC(C)NC(=O)c1ccc2c(c1)N(Cc1ccccc1)C(=O)c1ccccc1S2(=O)=O (stereo not drawn)	/	/	/	-7.1%	/	1.0%[59 µM]

Source: PubChem (National Center for Advancing Translational Sciences (NCATS))
